Experimental findings from PubChem BioAssay (NCATS) are described below.

Results filed as inconclusive are left out. Calls of active or inactive are those of the source. Calls come from the whole dose curve; as a rule, active = well fitted inhibition curve with a large enough effect; inconclusive = small, poorly fitted or top-dose-only effect; inactive = flat fitted curve, though single readings scatter.
Potency is the fitted concentration of half-maximal effect.

In this test the test system is DFO2036. Briefly: qHTS profiling for inhibitors of Plasmodium falciparum proliferation (AID 504749).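 For activity, negative = inhibition: 0% = DMSO vehicle and full inhibition = artemisinin control.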 Note: nearly all actives have a fitted effect of over 60% in size. As to conditions: P. falciparum in erythrocytes, SYBR Green DNA, 72 h; series mostly up to 28.7 µM; activity, negative = inhibition: at the top concentration. From the text:
NIH National Institute of Allergy and Infectious Diseases [NIAID] NIH Chemical Genomics Center [NCGC] MLPCN Grant: None Assay Provider: Xinzhuan Su, NIAID NCGC Assay Overview: Plasmodium falciparum is a virulent malarial parasite that kills 1-2 million people worldwide each year. Transmitted by mosquitoes, the sporozoite form of the parasite enters the blood stream to infect hepatocytes, where they become merozoites that infect red blood cells (erythrocytes). Within erythrocytes, merozoites begin a […] cycle of growth and division, after which the parasite is released to infect new red blood cells. Gametocytes, which form within erythrocytes as well, circulate in the bloodstream and are ingested by the mosquito, thereby completing the life cycle. To profile malarial isolates for differential chemical responses and to identify inhibitors of malarial growth, an assay that measures P. falciparum growth and replication within erythrocytes was employed. This assay uses a DNA binding fluorescent dye (SYBR Green) to detect parasite DNA following cell lysis. Because mature erythrocytes lack DNA, only Plasmodium-derived DNA is detected.
NCGC Assay Protocol Summary: The SYBR Green viability assay was adapted from a method described previously (Plouffe et al., 2008). For screening 3 ul culture medium was dispensed into 1536 well black clear bottom plates (Aurora Biotechnologies) using a Multidrop Combi (Thermo Fisher Scientific Inc.), 23 nL compounds in DMSO were added by a pin tool (Kalypsys), and 5 ul of erythrocytes infected with P. falciparum (0.3% parasitemia, 2.5% hematocrit final concentration) were added. The plates were incubated at 37 C in a humidified incubator in 5% CO2 for 72 h, and 2 ul lysis buffer (20 mM Tris HCl, 10 mM EDTA, 0.16% saponin, 1.6% triton X, 10X SYBR Green I supplied as 10,000X […] by Invitrogen) was added to each well. The plates were mixed for 25 sec with gentle shaking and incubated overnight at room temperature in the dark. The following morning, fluorescence intensity at 485(14) nm excitation and 535(25) nm emission wavelengths was measured on an EnVision (Perkin Elmer) plate reader. Plate reads were normalized relative to the control inhibitor (0.29 uM artemisinin) and vehicle (DMSO) wells present on each plate and then corrected by an algorithm using vehicle-only control plates at the beginning and end of the compound plate stack.
A general note: Quantitative high-throughput screening tests each substance at several concentrations.
For `Nc1nc(/C(=C/CC(=O)O)C(=O)NC2C(=O)N3C(C(=O)O)=CCSC23)cs1` (stereo not given), the “activity, negative = inhibition” value was 7.92% (inactive).
The same measure, in the same setting: to `CC(=O)N[C@H]1[C@H](O[C@@H]2c3ccc(c(Cl)c3)Oc3cc4cc(c3O[C@@H]3O[C@H](CO)[C@@H](O)[C@H](O)C3C)Oc3ccc(cc3Cl)C[C@H]3NC(=O)[C@@H](N)c5ccc(O)c(c5)Oc5cc(O)cc(c5)[C@H](NC3=O)C(=O)N[C@H]4C(=O)N[C@H]3C(=O)N[C@@H]2C(=O)N[C@@H](C(=O)O)c2cc(O)cc(O[C@H]4O[C@H](CO)[C@@H](O)C(O)[C@@H]4O)c2-c2cc3ccc2O)O[C@H](CO)[C@@H](O)[C@@H]1O` (stereo not given in full) belongs 5.17% [at 12.8 µM] (inactive); to `CC(=O)OCC(=O)[C@@]1(O)CCC2C3C[C@H](C)C4=CC(=O)C=CC4(C)C3C(O)CC21C` (stereo not given in full), 9.63% (inactive).
Same read-out and setting: the figure for `C=C1CC2C3C=C(C)C4=CC(=O)CCC4(C)C3CCC2(C)[C@@]1(OC(C)=O)C(C)=O` (stereo not given in full) is -25.3% (inactive).
Take `Cc1ccc(Nc2ncccc2C(=O)O)cc1C`: the “activity, negative = inhibition” value is 10.4% (inactive).
The same measure, in the same setting: the figure for `CC1=C[C@@H](O)CC(C)(C)[C@@H]1/C=C/C(C)=C/C=C/C(C)=C/C=C/C=C(C)/C=C/C=C(C)/C=C/C1=C(C)C[C@H](O)CC1(C)C` is -21.1% (inactive); for `C/C1=C2/[N-]C(C(CC(N)=O)[C@@]2(C)CCC(=O)NCC(C)OP(=O)([O-])O[C@H]2[C@@H](O)[C@@H](n3cnc4cc(C)c(C)cc43)O[C@@H]2CO)[C@]2(C)N=C(/C(C)=C3N=C(/C=C4N=C1C(CCC(N)=O)C\4(C)C)[C@@H](CCC(N)=O)[C@]\3(C)CC(N)=O)[C@@H](CCC(N)=O)[C@]2(C)CC(N)=O.CC(=O)O.[Co]` (stereo not given in full) it is -9.81% (inactive).
`CCC(C(=O)C(C)C(O)C(C)CCc1ccc(C)c(O)c1C(=O)O)C1OC(CC)(C2CC[C@@](O)(CC)C(C)O2)CC1C` (stereo not given in full): the Potency was 1000 nM (active).
Same read-out and setting: to `C/C=C\C[C@H](C)[C@H](O)[C@H]1C(=O)N[C@@H](CC)C(=O)N(C)CC(=O)N(C)[C@@H](CC(C)C)C(=O)N[C@@H](C(C)C)C(=O)N(C)[C@@H](CC(C)C)C(=O)N[C@@H](C)C(=O)N[C@@H](C)C(=O)N(C)[C@@H](CC(C)C)C(=O)N(C)[C@@H](CC(C)C)C(=O)N(C)[C@@H](C(C)C)C(=O)N1C` belongs 2510 nM (active).
Regarding `O=C(O)C[CH2][Ge](=[O])[O][Ge](=[O])[CH2]CC(=O)O`, the “activity, negative = inhibition” value is 8.98% (inactive).
`CN(C)CC[C@@](O)(c1ccccc1)c1ccccc1Cl`: the Potency was 8910 nM (active).
For the compound `CO/N=C(/C(=O)N[C@@H]1C(=O)N2C(C(=O)O)=C(CSc3cnns3)CS[C@H]12)c1csc(N)n1`, the “activity, negative = inhibition” value was 3.31% (inactive).
Take `CC[C@@H]1/C=C(\C)C[C@H](C)C[C@H](OC)[C@H]2O[C@@](O)(C(=O)C(=O)N3CCCC[C@H]3C(=O)O[C@H](/C(C)=C/[C@@H]3CC[C@H](Cl)[C@H](OC)C3)[C@H](C)[C@@H](O)CC1=O)[C@H](C)C[C@@H]2OC`: the “activity, negative = inhibition” value was 4.19% (inactive).
Regarding `Clc1ccc(CS[C@@H](Cn2ccnc2)c2ccc(Cl)cc2Cl)cc1`, the Potency was 3160 nM (active).
Consider `C[C@@H]1CC2[C@@H]3C[C@H](F)C4=CC(=O)C(Cl)=C[C@]4(C)[C@@]3(F)[C@H](O)C[C@]2(C)[C@@]1(O)C(=O)CO` (stereo not given in full), for which the “activity, negative = inhibition” value is -13.7% (inactive).
Same read-out and setting: to `CC(=O)OCC(=O)[C@@]1(O)CCC2C3CCC4=CC(=O)C=CC4(C)C3C(O)C[C@]21C` (stereo not given in full) belongs 5.4% (inactive); to `CCCSS/C(CCO)=C(/C)N(C=O)Cc1cnc(C)nc1N`, -4.13% (inactive).
`C=C[C@@]1(C)C[C@H](OC(=O)CSC(C)(C)CNC(=O)[C@@H](N)C(C)C)[C@@]2(C)C(C)CC[C@@]3(CCC(=O)[C@@H]32)[C@H](C)[C@H]1O` (stereo not given in full): the Potency is 631 nM (active).
In the case of `C[C@H](O)[C@@H]1C(=O)N2C(C(=O)O)=C(SCCN=CN)C[C@@H]12`, the “activity, negative = inhibition” value was 7.4% [at 12.8 µM] (inactive).
Same read-out and setting: the figure for `CCCCCCCCCCCCCCCC(=O)OCC(COP(=O)(O)OCC[N+](C)(C)C)OC(=O)CCCCCCCCCCCCCCC` (stereo not given) is 8.3% (inactive).
On the same count and under the same terms, the figure for `CO/N=C(/C(=O)N[C@@H]1C(=O)N2C(C(=O)O)=C(C[n+]3ccc(N)n3CCO)CS[C@H]12)c1csc(N)n1` is 5.81% (inactive); for `O=[N+]([O-])O[C@H]1CO[C@H]2[C@@H]1OC[C@H]2O` it is 16.3% (inactive).
For the compound `CC[C@]1([C@H]2O[C@@H]([C@@H]3O[C@](O)(CO)[C@@H](C)C[C@H]3C)C[C@H]2C)CC[C@@H]([C@]2(C)CC[C@@]3(C[C@@H](O)[C@@H](C)[C@@H]([C@H](C)[C@H](OC)[C@H](C)C(=O)O)O3)O2)O1`, the Potency is 35.5 nM (active).
Consider `C=C(NCc1ccccc1)c1ccccc1O`, for which the “activity, negative = inhibition” value was 18.2% (inactive).
Same read-out and setting: the figure for `C=C1/C(=C\C=C2/CCC[C@]3(C)[C@@H]([C@H](C)/C=C/[C@@H](O)C4CC4)CC[C@@H]23)C[C@@H](O)C[C@@H]1O` is -23.1% (inactive); for `CO/N=C(/C(=O)N[C@@H]1C(=O)N2C(C(=O)O)=C(CSc3nnnn3C)CS[C@H]12)c1csc(N)n1` it is 9.15% (inactive); for `CCCCC(=O)OC1CCC2C3CCc4cc(O)ccc4C3CC[C@]12C` (stereo not given in full) it is -14.4% (inactive).
Take `CO/N=C(/C(=O)N[C@@H]1C(=O)N2C(C(=O)O)=C(CSC(=O)c3ccco3)CSC12)c1csc(N)n1` (stereo not given in full): the “activity, negative = inhibition” value was -1.81% (inactive).
The same measure, in the same setting: the figure for `OCCOC[C@H]1O[C@H](OCCO)[C@H](OCCO)[C@@H](OCCO)[C@@H]1OCCO` (tested in a mixture with another compound) is 0.598% (inactive).
As to `CC1(C(=O)O)CCC2(C)CCC3(C)C(=CC(=O)C4C5(C)CCC(O)C(C)(C)C5CCC43C)C2C1` (stereo not given), the “activity, negative = inhibition” value was 18.1% (inactive).
`O=c1ccn(C2OC(COP(=O)(O)OC3C(CO)OC(n4ccc(=O)[nH]c4=O)C3O)C(O)C2O)c(=O)[nH]1` (stereo not given): the “activity, negative = inhibition” value was 10.1% (inactive).
Turning to `O=C(O)C(O)c1ccccc1` (stereo not given), the “activity, negative = inhibition” value is 3.97% (inactive).
For `CC[C@H](C)[C@H]1O[C@]2(CC[C@@H]1C)C[C@@H]1C[C@@H](C/C=C(\C)[C@H](O[C@@H]3C[C@H](OC)[C@H](O[C@@H]4C[C@H](OC)[C@@H](O)[C@H](C)O4)[C@H](C)O3)[C@@H](C)/C=C/C=C3\CO[C@@H]4[C@H](O)C(C)=C[C@@H](C(=O)O1)[C@]34O)O2`, the Potency is 794 nM (active).
Still for that read-out and setting: the figure for `CCC(C(=O)O)C1OC(C(C)C(O)C(C)C(=O)C(CC)C2OC3(C=CC(O)C4(CCC(C)(C5CCC(O)(CC)C(C)O5)O4)O3)C(C)CC2C)C(C)CC1C` (stereo not given) is 126 nM (active).
Take `NC[C@@H]1O[C@H](OC2[C@@H](CO)O[C@@H](OC3[C@H](O)[C@H](N)C[C@H](N)[C@H]3OC3O[C@H](CO)[C@@H](O)[C@H](O)[C@@H]3N)[C@H]2O)C(N)[C@H](O)[C@@H]1O` (stereo not given in full): the “activity, negative = inhibition” value was 6.77% (inactive).
As to `NC(=O)c1ncn(C2OC(CO)C(O)C2O)c1N` (stereo not given), the “activity, negative = inhibition” value was 8.89% (inactive).
Still for that read-out and setting: the figure for `COc1cccc(OC)c1C(=O)NC1C(=O)N2C1SC(C)(C)C2C(=O)O` (stereo not given) is -4.31% (inactive).
Still for that read-out and setting: to `NC(=O)NC(CCC(=O)O)C(=O)O` (stereo not given) belongs 4.79% (inactive); to `C=C1NC(=O)c2cc(CN(C)c3ccc(C(=O)N[C@@H](CCC(=O)O)C(=O)O)s3)ccc2N1`, -27.8% (inactive).
Same read-out and setting: to `Cc1onc(-c2c(F)cccc2Cl)c1C(=O)NC1C(=O)N2C1SC(C)(C)C2C(=O)O` (stereo not given) belongs -2.92% (inactive).
